From PubChem BioAssay AID1508600 (Functional Genomics Laboratory (NCATS/FGL), 2020)
The campaign covered roughly 53,000 sequences. About 3,700 (7%) were called active. The full list was thinned out, with actives kept by preference. Values without a mark were called inactive.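 Rule for the calls: active = gene knockdowns whose robust z-score for IL-1 alpha signal is at least 2 or at most -2, so actives lie on both sides; inactive = the rest.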

assay: Components of the Cytosolic LPS Sensing Pathway: Gene Identification via Genome-wide siRNA Screen; settings: RAW264.7 macrophages, IL-1a HTRF, actives lie on both sides, screened at 100 nM (by protocol), cells primed 5 h with Pam3CSK4 first;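 note: robust z of the log signal after scaling to non-targeting control siRNA wells of the plate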
Summary of the method: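 Using IL-1a HTRF as read-out, the screen measured release from RAW264.7 cells after 48h siRNA knockdown (100 nM), 5 h Pam3CSK4 priming and 24 h cytosolic LipidA. Values were expressed relative to negative-control wells as robust z-scores.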

Row | Sequence | z-score
1 | GGCUUUGUGGAUUUUGAAGTT against Cabp4 | -1.2
2 | GCCAUCUACUUUGUUAUAGTT against Kcnk4 | 0.725
3 | GGAGAAGUUUAAGGAGAUUTT against Dnajb5 | 1.54
4 | GCUGUGAAUUCCAAAUGCGTT against Myh4 | 3.33 (active)
5 | CCGAGAGGUUUAAGGUCUCTT against Nsg1 | 1.18
6 | CCAAGUUCACAAUUGUUCUTT against Gimap8 | -0.263
7 | GGUCCAGAAGCAGAUGCUUTT against Zdhhc15 | -0.174
8 | GGUGCUUCCAGAAUCUUUATT against Epha5 | 0.517
9 | CGUUGAUGUGUAUUUAAACTT against Vopp1 | 0.704
10 | GCUAGGAUGUCUGAAAGAGTT against Ccdc178 | 0.266
11 | CCUAGAUUCGGACAAGGAUTT against Kctd5 | -0.424
12 | GGACUUGAUCAAUGGCUAUTT against Wscd1 | -0.043
13 | GGUAAACAGAAUAGAAUCCTT against Lcmt1 | 0.622
14 | CCUUUUUGAGGAAUUUGGATT against Scaf8 | -0.0964
15 | GGGUCCAGUAUCCAUCAAATT against Sf3a1 | -2.7 (active)
16 | GCCACUACCGAUUUUCCCUTT against Lctl | -2.29 (active)
17 | GCCAUGAAGCUAAAUAAUCTT against Optn | -1.31
18 | GGGUGCACUGGCUAAUAUATT against H2-Ea | 1.13
19 | GCAAGUACGCUGCUCUGUCTT against Eif4b | 0.397
20 | GGGCCAAAUUUGAAUCCCUTT against Rcan1 | -2.09 (active)
21 | UGUUCCUAGGUCAGCUACUTT against Olfr1200 | -1.54
22 | GCUGAUCCUCUCCCUUCAUTT against Tas2r131 | -0.463

Row | Sequence | z-score
23 | GGACAAGAAGCAUCUUUCATT against Smpdl3a | -1.16
24 | GGCCUAAUUUCCUCUAAUATT against Padi1 | 0.452
25 | GUUCACACACGAAUUUGACTT against H2-Oa | -2.32 (active)
26 | GGCGGAGGAAGAGUUCAACTT against Atp6v1e2 | -0.393
27 | GGUACGAAGGAAAAUUUACTT against 2810407A14Rik | 2.72 (active)
28 | GGGAUAAUAAUGUUGAUUGTT against Mrc1 | -0.152
29 | GGGUAUAGAAUGAUUAUGGTT against Ly6g2 | -2.39 (active)
30 | GGCUUUAAUGCCUGUAUUATT against Ilvbl | -0.185
31 | GGAGAUGCCAGAGGUCAAATT against Gzmk | 2.08 (active)
32 | GCAUGCUGAGGGACACAGUTT against 1810055G02Rik | -1.6
33 | GGCCCAGAACAGAAAACUCTT against Clec1a | -0.582
34 | GGGCUGAUGCUUAAACAAATT against Vmn1r72 | -2.19 (active)
35 | GGCACAUGGAGUGGACAAGTT against Blvrb | 3.2 (active)
36 | GGACAGCACAAUUACCUUUTT against Nr3c1 | -0.299
37 | GCAUGCAUGCUAUUGUUUUTT against 4931431C16Rik | 0.336
38 | CCGCGUCUGUAUUUGAUAUTT against Sccpdh | 1.68
39 | GGCUGCCUUCAUCUUUUCUTT against Fth1 | 0.873
40 | GCCCGGUCCUUUACUACAUTT against Sdk1 | 0.595
41 | GGAGCUCAAACAGGAGAACTT against Lhfpl4 | 0.383
42 | GCCCGUCGGAUAUAAGAUUTT against Cd247 | -0.351
43 | GGAGCUUUUGGACCACUUGTT against Tmod1 | -0.892
44 | GUUUCUGGGUGAGCGCGAUTT against Fzd2 | 2.29 (active)

Row | Sequence | z-score
45 | GGCUGUCAGAACCAACUACTT against Tshb | 0.214
46 | CCUGAUCAACAAACCGGAUTT against Rfxank | 1.29
47 | GGUAGCUUAGAGGACUAACTT against Cidec | -1.78
48 | GGGACAGUACAGAGUGCUGTT against Hmx1 | 0.755
49 | CCAAAUUGUCUCUUCUAACTT against Dnah1 | 0.0269
50 | GGCAGCCUGAACAUCAAUGTT against S100a13 | 1.47
51 | GGCAACUAUAAGUACAUAGTT against Gsta3 | 3.87 (active)
52 | UGAAGCUGUCCCGGACUAATT against Shf | 0.731
53 | GCAGUUCAAGUCUUGAAUATT against Olfr934 | -1.09
54 | GCCAACGCACAUAAUAAAGTT against Ndufa13 | 0.245
55 | CCGUGGAAACAGUCCUGAATT against Nudcd1 | 0.646
56 | GGAUCAGACUGUACGAGAGTT against Crygd | -1.11
57 | GCUUUUCCGCUUCUACCGGTT against Nrp | -0.505
58 | GGAGAGAGGGAAAAAAGAATT against Sox4 | -0.317
59 | GCCACUCGGAGAUUUUUCATT against Slc15a4 | -0.6
60 | GGAUAUUGGUGGCACUUUATT against Med6 | -0.315
61 | GCCAGACACUUAAUCCCGUTT against Unc13d | 0.147
62 | CGUUCUAUGGAAACUGGAGTT against Acot1 | 2.42 (active)
63 | GGUUUUUGGGAAUUGGCUUTT against Sfxn5 | -0.0222
64 | GGACAAAGCAAUCCACAUCTT against Wdr55 | -0.564
65 | GGUAGUGGCUUGAACAGGUTT against Vmn1r201 | 0.115
66 | GGUCAAGGAAUUAGUGAUUTT against Tctex1d1 | 0.398

Row | Sequence | z-score
67 | GGGCAAAGGAAAUGGAAUCTT against Eif5 | 2.33 (active)
68 | CCGUAUUUGUGCUGUGUCUTT against Olfr275 | -1.53
69 | GCCAAGAUCCCACCAGUUATT against Neurl1b | 0.639
70 | GGUGAGUUCAUGGUUUCCUTT against Txnl4b | -0.142
71 | GGAUAGCACAGCCCUACAUTT against Kcns1 | -0.197
72 | GGUUUUAGUAAACUUCCCATT against Fam76b | -0.692
73 | CCUGGAGGAGUAUUUACACTT against H2-Ob | -1.17
74 | GCAGUUGAAUAUCAGACUGTT against Obox5 | -0.973
75 | CCACCAUUCGGCUCUUUUGTT against Nupl2 | -0.822
76 | GGCCGUGAUGCUAGAGAACTT against Zfp661 | 0.131
77 | CCUUGUUCAAAAAGAUGGCTT against Serpina1f | -2.08 (active)
78 | GGAUUCAGAAGGCCUCAGUTT against Olfr399 | 0.132
79 | CCAUAUAUGAUAGGAAACUTT against Pon2 | -0.288
80 | GGGUCAAGUUUACAGAUGATT against Luc7l | 0.0159
81 | GGUUUCUGUUUUGUCACACTT against Slc22a13b | -0.535
82 | GGAACUGAUCUGGAAGAAUTT against Sord | -0.392
83 | GGAGCCAAGUGUGAUUACATT against Pias3 | 6.29 (active)
84 | GGAAACACGUCUCCUCCAUTT against Krt87 | 1.26
85 | GGAACUCUGUGGGUGAGAATT against Dock8 | -1.46
86 | CCUUUAGGUACCACGAGUGTT against Large2 | -0.965
87 | GGCUCAUCAGAUGUAAACATT against Efcab6 | -2.13 (active)
88 | GCCAGAAUCUGUUGUGAACTT against Gfpt1 | 0.0747

Row | Sequence | z-score
89 | CCACCACCAUCUAAAUAUATT against Ckap2l | -1.62
90 | GGUAUAAGGAUUCUUUGAATT against Alg13 | -2.8 (active)
91 | GGAAUUCUGACGUGAAGAATT against Olfr13 | -0.987
92 | CGGGUAAUAUUCUUUUCAATT against Rex2 | 1.76
93 | GGGCAGGUGGAUGUGGAAATT against Ryr2 | 0.546
94 | GGCUGUCUUAUUAAAGCUATT against A730013G03Rik | -2.19 (active)
95 | GGGCUACUACAAUGAGUACTT against Phospho1 | 0.412
96 | GGGAUACCCGGCGUAAUCUTT against Col4a2 | 1.31
97 | GAUUUCUAUACAGCCUAUCTT against Olfr799 | 0.312
98 | CCAGCAAGUAAAACAAGCUTT against Olfr803 | 0.998
99 | GGAAAUUGUGAGAAGAACUTT against Slx4ip | 2.33 (active)
100 | GCAACUAUACUGGACAAUUTT against Olfr328 | -1.19
101 | CGAUUCCGUCAAAUUAAAGTT against Catsper2 | 0.156
102 | GGAUAACAGUAAAUGGCUUTT against Zkscan8 | 0.152
103 | GCCUGUAGCAGAGAACUUUTT against Tmem59l | 1.1
104 | GGGAAGAGAAAACUGGACUTT against Xrcc1 | 3.01 (active)
105 | GGUAGUUAAUCAGUGUAAATT against Rps6kb1 | 1.1
106 | CCUUAUGGAUUUAGCAUCATT against Lamb3 | 0.917
107 | GGUGAUAACUCCGGGCCAATT against Fam3b | 2.32 (active)
108 | CCUUUUGAGAGCUCCAGAUTT against Ptrh1 | -0.273
